Source: PubChem (National Center for Advancing Translational Sciences (NCATS))
This is a sample that favours compounds with a hit; in the whole collection about 7.9% have one here.
SW480 rerep = inducers of DNA re-replication in SW480 colon cancer cells; SW480 DNA re-replication, Hoechst DNA content imaging, 48 h; Potency, µM (series often up to 46.1 µM), without a hit: at the top dose re-replication activation, usual class: activators; 340,000 compounds, 1.8% hits; note: % of control where 0% means no effect; nearly all actives have a fitted effect of over 55% in size
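First, 250 cells per well were seeded. Next, compound or vehicle (23 nL) was pinned in, plates sat 48 hr at 37 C. Finally Hoechst was added for 40 min before fluorescence scanning.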
HT1080NT lethal = kills 2HG-producing HT-1080-NT fibrosarcoma cells; Potency, µM (doses to about 46.1 µM), inactives show at the top dose activity, negative = less viability, hits mostly cytotoxic; 360,000 compounds, 1.6% hits; HT-1080-NT fibrosarcoma viability, CellTiter-Glo ATP luminescence, 48 h;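 note: NT is the 2HG producing partner of a matched IDH1 knockdown line; 0% = DMSO-treated cells and -100% = media-only wells without cells; nearly all actives have a fitted effect of over 55% in size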
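HT-1080-NT fibrosarcoma cells (2HG-overproducing), 750 cells/well in RPMI with 5% FBS, dosed after 2 h and incubated 48 h at 37C. CellTiter-Glo luminescence normalized to DMSO and no-cell wells; concentration-response curves fitted and classed.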
HT1080 IDH1KD tx = HT-1080 IDH1 knockdown cell toxicity (counter line). HT-1080 IDH1 knockdown viability, ATP luminescence, 48 h. Potency, µM (titrated, usually from 46.1 µM), without a hit: top-dose activity, negative = toxicity, most hits filed as cytotoxic. 360,000 compounds, 2% hits. AID 686971;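 note: 0% = DMSO wells and -100% = cell-free medium wells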
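% activity derives from luminescence (CellTiter-Glo), normalised to DMSO and no-cell wells. HT-1080-IDH1KD cells, 750/well, had 48 h compound exposure at 37 °C.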
MCF10A rerep = DNA re-replication induction in MCF 10a cells; 350,000 compounds, 2.9% hits; MCF 10A DNA re-replication, Hoechst nuclear intensity, 48 h; Potency, µM (top dose mostly 46.1 µM), for inactives: top-dose activity, positive = re-replication, hits mostly activators; note: % of control where 0% means no effect; nearly all actives have a fitted effect of over 50% in size
KB-3-1 cytotox = KB-3-1 parental cell cytotoxicity | Potency, µM (highest dose often 46.1 µM), hits mostly cytotoxic | KB-3-1 viability, CellTiter-Glo ATP luminescence, 72 h | 400,000 compounds, 1.4% hits | AID 1347075; note: % is set by controls: 0 for no effect and ±100 for the full control effect; nearly all actives have a fitted effect of over 60% in size
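Parental KB-3-1 adenocarcinoma cells in phenol-red-free DMEM with 10% FBS were pin-treated with compounds at several concentrations, incubated 72 h at 37 °C, and viability read by CellTiter-Glo luminescence; concentration-effect curves were fitted after normalization.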
KB-V1 MDR tox = kills drug-selected multidrug resistant KB-V1 cells | KB-V1 MDR cells viability, CellTiter-Glo, 72 h | Potency, µM (series often up to 46.1 µM), actives largely listed as cytotoxic | 400,000 compounds, 3.4% hits | AID 1347076; note: % is set by controls: 0 for no effect and ±100 for the full control effect; nearly all actives have a fitted effect of over 60% in size
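Cytotoxicity toward P-gp-expressing KB-V1 cells was determined as loss of CellTiter-Glo luminescence after 72 h at 37 degrees C. Compounds were tested in quantitative HTS format across a concentration range, with curves fitted to normalized data.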
Active calls of the source: *; i = inactive; ? = inconclusive; nt = no result shown; ! = a repeat was not active; [ ] = remark or other dose. Calls come from the whole dose curve; as a rule, active = well fitted curve in the direction sought with a large enough effect; inconclusive = small, poorly fitted or top-dose-only effect, or another doubt; inactive = no such curve, though single readings can be large; an effect the other way counts as inactive or inconclusive. Potency is the fitted concentration of half-maximal effect.

SMILES	SW480 rerep	HT1080NT lethal	HT1080 IDH1KD tx	MCF10A rerep	KB-3-1 cytotox	KB-V1 MDR tox
O=C(COc1ccc(S(=O)(=O)N2CCCCC2)cc1Cl)N1CCOCC1	-1.7%	2.0%	-0.2%	-0.8%	i	i
COc1cc(OC)cc(C2=Cc3ccc(OC)cc3C(CC(C)=O)N2c2ccc(C#CC3(N)CCCCC3)cc2)c1 (stereo unspecified)	nt	16.4µM*	25.9µM*	nt	?	i
COc1cc(OC)c(/C=N/NC(=O)c2ccncc2)c(OC)c1	-45.7%	2.6%	-1.5%	6.4%	i	?
CCn1c(-c2cc(Br)ccc2O)n[nH]c1=S	13.7%	0.0%	-23.2%	-46.2%	i	i
Cn1c(SCC(=O)NC2CC2)nnc1-c1ccccc1Cl	5.7%	3.2%	4.1%	-14.2%	i	i
CCCCN(C(=O)c1ccc([N+](=O)[O-])s1)c1c(N)n(CC(C)C)c(=O)[nH]c1=O	12.7%	-5.6%	-12.7%	9.6%	i	i
CCOC(=O)c1c(-c2ccccc2)csc1NC(=O)/C(C#N)=C/c1ccc(O)c(OC)c1	?	?	-20.9%	20.6µM*	i	i
O=c1[nH]c2cc3c(cc2cc1C(c1nnnn1Cc1ccccc1)N1CCCCCC1)OCCO3 (stereo unspecified)	20.6µM*	-19.3%	-4.3%	?	?	?
Cn1cc(-c2coc3c(C(=O)Nc4ccccc4)cccc23)cn1	nt	-18.4%	-9.2%	nt	i	10.3µM*
CCCc1nnn(S(=O)(=O)c2ccc([N+](=O)[O-])cc2)c1CCC	-2.6%	15.0%	?	-0.9%	i	i
COc1ccc(CN(C(=O)c2ccco2)c2ccc(C)c(C)c2)cc1	16.4µM*	?	20.6µM*	10.3µM*	16.4µM*	?
Cc1cc(C)cc(C(=O)NC(CC(N)=O)c2ccc(N3CCC(Cc4ccccc4)CC3)c([N+](=O)[O-])c2)c1 (stereo unspecified)	-2.7%	-1.9%	-4.1%	0.2%	i	i
Nc1sc(-c2ccccc2)cc1-c1n[nH]c(=S)n1C1CCCCC1	3.26µM*	3.66µM*	1.46µM*	3.26µM*	?	i
CCOC(=O)c1cnc2ccc(OCC)cc2c1NCc1ccccc1OC	27.1%	20.6µM*	?	?	?	7.31µM*
CN(C)c1ccc(CNc2nc(-c3ccco3)nn2S(=O)(=O)c2ccc3ccccc3c2)cc1	nt	nt	nt	nt	i	i
CCCCCCOc1ccc(/C(C)=N/NC2=NCCN2)cc1[N+](=O)[O-]	-103.6%	-23.5%	-11.2%	?	i	i
CC(C)(C)OC(=O)C(Oc1ccccc1[N+](=O)[O-])C(=O)OC(C)(C)C	nt	7.3%	9.2%	nt	i	i
N=c1oc2c3c4c(cc2cc1C(=O)Nc1ccccc1)CCCN4CCC3	1.41µM*	-2.5%	-15.8%	4.11µM*	i	i
NC(=S)NNc1c(F)c(F)c(F)c(F)c1F	14.2%	-19.7%	-6.1%	14.6µM*	?	i
NC(=O)c1cc([N+](=O)[O-])ccc1N1CCCCC1	-2.4%	10.3%	1.3%	15.3%	i	i
O=C(NNc1ccccc1[N+](=O)[O-])Nc1ccc(Cl)c(Cl)c1	-2.3%	18.4µM*	18.4µM*	?	?	i
CC1CCCCN1C(=O)COC(=O)CSc1ccc(C(N)=O)cc1[N+](=O)[O-] (stereo unspecified)	6.51µM*	6.6%	0.8%	?	i	i
Cc1cc(NC(=O)NC(=O)c2ccccc2NC(=O)CN)ccc1Oc1ncc(Br)cn1	2.91µM*	0.517µM*	?	?	1.16µM*	?
O=C(COC(=O)/C=C/c1ccc([N+](=O)[O-])cc1)NCc1ccccc1	-4.4%	-2.5%	0.1%	2.6%	i	i
CCOc1ccccc1CNC(=O)C1CCN(c2nnc(C)c3c(C)n(-c4ccc(C)cc4)nc23)CC1	?	?	13µM*	23.1µM*	?	i
